The source made the active and inactive calls. The calls were made as follows: active = hit-call score of the fitted dose curve at least 0.9, where 1 is the maximum; inactive = score below 0.9.

Read-out in the assay: Monokine induced gamma interferon (MIG), CXCL9 (gene 4283)
In words: BSK_SAg_MIG: BioMAP Diversity Plus: SAg Assay for Monokine induced gamma interferon (MIG) Biomarker Activity (AID 2283092). As to conditions: primary human HUVEC with PBMC; actives raise or lower the signal. How it is done: BSK_SAg is a cell-based, multiplexed-readout assay that uses umbilical vein endothelium and peripheral blood mononuclear cells, a human vascular primary cell co-culture, with measurements taken at 24 hours after chemical dosing in a 96-well plate.BSK_SAg_MIG is an assay component measured in the BSK_SAg assay. It measures MIG antibody related to regulation of gene expression using ELISA technology.Data from the assay component BSK_SAg_MIG was analyzed into 1 assay endpoint. This assay endpoint, BSK_SAg_MIG, was analyzed with bidirectional fitting relative to DMSO as the negative control and baseline of activity. Using a type of binding reporter, gain or loss-of-signal activity can be used to understand changes in the signaling as they relate to the gene CXCL9. Furthermore, this assay endpoint can be referred to as a primary readout, because this assay has produced multiple assay endpoints where this one serves a signaling function. To generalize the intended target to other relatable targets, this assay endpoint is annotated to the cytokine intended target family, where the subfamily is chemotactic factor.
The levels of cell surface (or secreted, indicated by the prefix "s") biomarker endpoints were measured by ELISA. Overt cytotoxicity to cells in confluent adherent cultures (all systems other than the BT system) was assessed by measuring total protein levels using sulforhodamine B (SRB) staining in parallel cultures at the time of biomarker measurements, indicated as SRB endpoints. For proliferation assays for adherent cell types, individual cell types are cultured at sub-confluence and relative cell numbers quantified by SRB staining at time points optimized for each system (48 h: 3C and CASM3C systems; 72 h: BT and HDF3CGF systems; 96 h: SAg system). SRB was performed by staining cells with 0.1% SRB after fixation with 10% TCA and reading wells at 560 nm.Viability and proliferation of PBMC (T cells) was quantified by Alamar Blue reduction for the SAg and BT systems. For PBMC viability (referred to as PBMC Cytotoxicity within the assay endpoint names), cells were plated (75,000/well in a 96-well plate) and then chemical samples added for 1 h before addition of activators, SEB and TSST-1 (20 ng/mL final concentration each). Cells were incubated for 90 h. Then, Alamar Blue (20 uL/well) (Invitrogen, Cat DAL1100) was added for 6 h, and the plates were read with a fluorescence microplate reader at 546/580 nm (excitation/emission). For PBMC proliferation, cells were plated and activated as above but incubated for only 16 h prior to addition of Alamar Blue. Plates were read after 6 h.
For `O=C(O)Cc1cc(I)c(Oc2ccc(O)c(I)c2)c(I)c1`, the outcome was inactive.

On to `OCCO`, for which the result was inactive.

Consider `CCCCOC(=O)c1ccc(O)cc1`, for which the outcome was inactive.

As to `CCN(Cc1cccc(S(=O)(=O)O)c1)c1ccc(C(=C2C=CC(=[N+](CC)Cc3cccc(S(=O)(=O)O)c3)C=C2)c2ccccc2S(=O)(=O)[O-])cc1`, the outcome was inactive.

Take `O=c1ccc2ccccc2o1`: the outcome was inactive.

In the case of `CCCCOC(=O)CC(CC(=O)OCCCC)(OC(C)=O)C(=O)OCCCC`, the outcome was inactive.

Turning to `COc1cccc([C@H](O)C2CCN(CCc3ccc(F)cc3)CC2)c1OC`, the outcome was inactive.

Consider `O=C(O)Cn1c(=O)n(Cc2ccc(Br)cc2F)c(=O)c2ccc(Cl)cc21`, for which the outcome was inactive.

As to `CCO[Si](CCCNC(N)=O)(OCC)OCC`, the result was inactive.

With `O=C(O)c1ccccc1-n1cc(C(=O)O)c(=O)c2cc(Nc3c(F)cc(F)cc3Cl)c(Cl)cc21`, the outcome was inactive.

For the molecule `C[C@]12CC[C@@H]3c4ccc(O)cc4CC[C@H]3[C@@H]1CC[C@H]2O`, the outcome was inactive.

With `CCCOC(=O)c1cc(O)c(O)c(O)c1`, the outcome was inactive.

For orientation: AC50 means the concentration at which the activity in the assay is half-maximal. On to `CCCCCCCCCCCC[N+](C)(C)C`, for which the concentration at half-maximal activity (AC50) is 29.4 µM (active).

`CCCCCCCCCCCCO`: the AC50 is 36.3 µM (active).

For the molecule `O=C(Nc1ccc(Cl)cc1)Nc1ccc(Cl)c(Cl)c1`, the AC50 was 2.11 µM (active).

With `CC(C)(C)c1cc(/C=C2\SC(N)=NC2=O)cc(C(C)(C)C)c1O`, the AC50 was 27.6 µM (active).

On to `CC(C)(O)c1ccc(CNC(=O)c2cccnc2Oc2ccc3nonc3c2)cc1`, for which the outcome was inactive.

Consider `Oc1ccc2ccccc2c1`, for which the result was inactive.

In the case of `O=c1c(-c2ccc(O)cc2)coc2cc(O)cc(O)c12`, the AC50 is 29.7 µM (active).

Consider `CN1C(=O)CC[C@H]1c1cccnc1`, for which the result was inactive.

On to `CCN(CC)C(=O)c1cc(S(=O)(=O)Cc2ccccc2)c(N2CCC(c3ccccc3)CC2)cc1N(CC)CCN(C)C`, for which the AC50 was 15.2 µM (active).

In the case of `COCC(C)OCC(C)OCC(C)O` (stereo not given), the result was inactive.

On to `Cc1cn([C@H]2C[C@H](N=[N+]=[N-])[C@@H](CO)O2)c(=O)[nH]c1=O`, for which the outcome was inactive.

For the molecule `CCCCCCCCOC(=O)c1cc(O)c(O)c(O)c1`, the AC50 is 30.4 µM (active).

`CO[C@H]1/C=C/O[C@@]2(C)Oc3c(C)c(O)c4c(O)c(c(/C=N/N5CCN(C)CC5)c(O)c4c3C2=O)NC(=O)/C(C)=C\C=C\[C@H](C)[C@H](O)[C@@H](C)[C@@H](O)[C@@H](C)[C@H](OC(C)=O)[C@@H]1C`: the outcome was inactive.

For `COc1ccc2cc(S(=O)(=O)N[C@H](CC(=O)N[C@H](Cc3ccc(CN4[C@H](C)CCC[C@@H]4C)cc3)C(=O)N(C)C(C)C)c3ccc4c(c3)OCO4)ccc2c1`, the AC50 was 35.2 µM (active).

Regarding `O=C=NCCCCCCN=C=O`, the outcome was inactive.

Regarding `CC(=O)N1CCN(c2ccc(OC[C@H]3CO[C@](Cn4ccnc4)(c4ccc(Cl)cc4Cl)O3)cc2)CC1`, the concentration at half-maximal activity (AC50) is 37.7 µM (active).

For `CN1C(=O)N(c2ccccc2Br)Cc2cnc(Nc3ccc4c(c3)OCC(CO)O4)nc21` (stereo not given), the half-maximal activity concentration (AC50) was 2.89 µM (active).

Take `O=C(O)c1ccccc1C(=O)OCc1ccccc1`: the result was inactive.

For `Cc1ncc(CO)c(CO)c1O`, the outcome was inactive.

In the case of `CCCCCCCCCC(=O)O`, the outcome was inactive.

With `C[C@]12CC[C@@H]3c4ccc(O)cc4CC[C@H]3[C@@H]1CCC2=O`, the outcome was inactive.

As for `Cc1c2ccccc2c(C)c2c1ccc1ccccc12`, the outcome was inactive.

As to `O=C1c2ccccc2C(=O)N1CCc1noc(-c2ccc(CN3CCCCCC3)s2)n1`, the outcome was inactive.

On to `O=C(OCCCCCCOC(=O)c1ccccc1)c1ccccc1`, for which the result was inactive.

For `CC[C@H](NC(=O)c1cc(F)ccc1NS(=O)(=O)c1cccc2cccnc12)c1ccccc1`, the result was inactive.

Take `COc1cc(C(=O)NC2CCN(C)CC2)ccc1Nc1ncc2c(n1)N(C1CCCC1)CC(F)(F)C(=O)N2C`: the AC50 is 14.4 µM (active).

Consider `O=c1[nH]sc2ccccc12`, for which the AC50 is 28.8 µM (active).

Take `O=C1CCC(C2CCCCC2)CC1`: the result was inactive.
